Source: PubChem
Shown are actives, neighbours in structure and some others; about 14% of the full set was active somewhere.
Giardia FBPA inh-1: Giardia lamblia aldolase inhibition | Potency, µM (series often up to 59.6 µM), hits mostly inhibitors | purified Giardia FBPA | A8B2U2 | 290,000 tested, 0.71% active; further: nearly all actives have a fitted effect of over 55% in size
Target sequence (A8B2U2 whole entry, looked up): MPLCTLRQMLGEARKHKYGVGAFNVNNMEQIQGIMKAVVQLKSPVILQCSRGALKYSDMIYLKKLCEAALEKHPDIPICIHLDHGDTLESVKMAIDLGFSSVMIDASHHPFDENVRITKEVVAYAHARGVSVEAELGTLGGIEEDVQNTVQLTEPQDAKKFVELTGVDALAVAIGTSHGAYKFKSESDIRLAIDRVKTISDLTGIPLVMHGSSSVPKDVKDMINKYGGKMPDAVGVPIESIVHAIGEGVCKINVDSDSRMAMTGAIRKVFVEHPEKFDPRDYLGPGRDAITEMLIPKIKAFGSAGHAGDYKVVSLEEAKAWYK
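Giardia FBPA (40 nM reagent) was preincubated 10 min at RT with compound (up to 57.5 uM final), then substrate plus GAPDH/TPI/NAD/arsenate coupling system with diaphorase/resazurin was added; resorufin fluorescence (525/598 nm) was read after 20 min.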
Pf growth 48h: inhibits P. falciparum growth in the first generation, 48 h. P. falciparum luciferase growth in erythrocytes, 48 h. Potency, µM (series often up to 28.7 µM), most hits filed as inhibitors. 310,000 tested, 5.9% active. AID 504832
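Parasite viability was followed by luminescence of a genomically integrated firefly luciferase. Cultures held 0.1% parasitemia at 2% hematocrit (final), incubated under 5% CO2 at 37 C.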
Pf growth 96h: inhibits malaria parasite growth, 96 h. AID 504834. 320,000 tested, 6.9% active. P. falciparum luciferase reporter growth, 96 h. Potency, µM (series often up to 28.7 µM), actives largely listed as inhibitors
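Infected RBCs, 2% Hct / 0.05% parasitemia final; luciferase-reporter P. falciparum; cpd 96 h, 37 C, 5% CO2; luciferase detection reagent; luminescence.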
HCMV antiviral: blocks human cytomegalovirus replication; activity change, negative = inhibition, % at 57.5 µM; 410,000 tested, 4.5% active; HFF cells, HCMV-luciferase reporter, 72 h; hits give low values; in the data active means activity change below about -60%; inconclusive means no clear call, values can overlap the other calls; inactive means above about -39%
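Screen run at 2 compound doses on HFFs infected with reporter HCMV, MOI 1 PFU/cell. Luciferase activity from cell lysates at 72 h post infection gave inhibition relative to buffer-only and Salinomycin wells.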
Sm TGR inh: S. mansoni TGR enzyme inhibition; purified TGR, DTNB reduction, TNB absorbance 405 nm; Potency, µM (doses to about 114 µM), actives largely listed as inhibitors; 360,000 tested, 3% active; further: nearly all actives have a fitted effect of over 60% in size
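TGR 20 nM + NADPH 100 uM (dispensed conc.), cpd preinc 15 min RT; start with NADPH (500 uM addition) then DTNB (15 mM addition). Kinetic TNB absorbance, 405 nm filter. Four-parameter Hill fit across titration.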
Giardia growth: blocks growth of Giardia lamblia trophozoites; AID 2785; 1,500 tested, 5% active; Giardia lamblia trophozoite growth inhibition; shares compounds with Giardia FBPA inh-1; Potency, µM (titrated, usually from 57.5 µM), most hits filed as inhibitors;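 further: trophozoites exposed to compound for 48 h at 37 °C; nearly all actives have a fitted effect of over 70% in size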
Mammal cell tox: toxic to mammalian cells in Giardia aldolase counter-screen | shares compounds with Giardia FBPA inh-1 | AID 2786 | mammalian cell viability counter-screen, qHTS | 1,500 tested, 4% active | Potency, µM (titrated, usually from 57.5 µM), hits mostly inhibitors;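 further: Chinese hamster ovary cells used as mammalian cytotoxicity surrogate; viability measured as cellular ATP by luminescence; compound exposure lasted 48 h before reading; nearly all actives have a fitted effect of over 60% in size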
Giardia FBPA inh-2: confirmation of Giardia fructose-bisphosphate aldolase inhibitors; shares compounds with Giardia FBPA inh-1; AID 2787; Potency, µM (titrated, usually from 57.5 µM), most hits filed as inhibitors; 1,500 tested, 5% active; purified Giardia aldolase enzyme activity, qHTS; further: nearly all actives have a fitted effect of over 45% in size
Rabbit aldolase: rabbit FBP aldolase inhibition by Giardia aldolase hits; shares compounds with Giardia FBPA inh-1; Rabbit muscle FBPA enzyme inhibition, selectivity counter-screen; Potency, µM (highest dose often 57.5 µM), most hits filed as inhibitors; 1,500 tested, 4% active; further: nearly all actives have a fitted effect of over 60% in size
Target sequence (P00883 whole entry, looked up): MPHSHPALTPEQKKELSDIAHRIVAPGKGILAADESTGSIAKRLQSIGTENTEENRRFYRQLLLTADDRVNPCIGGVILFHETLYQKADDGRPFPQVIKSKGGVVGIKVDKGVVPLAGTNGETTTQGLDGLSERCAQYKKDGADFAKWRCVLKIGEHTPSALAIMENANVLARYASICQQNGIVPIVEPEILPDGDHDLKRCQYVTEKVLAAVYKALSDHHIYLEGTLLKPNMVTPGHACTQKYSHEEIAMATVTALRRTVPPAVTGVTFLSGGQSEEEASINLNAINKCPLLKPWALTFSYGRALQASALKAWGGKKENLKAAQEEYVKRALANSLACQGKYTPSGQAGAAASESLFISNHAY
GAPDH counter: GAPDH inhibition flagged for Giardia aldolase hits; shares compounds with Giardia FBPA inh-1; GAPDH coupling enzyme counterscreen, biochemical, qHTS; Potency, µM (titrated, usually from 57.5 µM), hits mostly inhibitors; 1,500 tested, 6% active; further: nearly all actives have a fitted effect of over 55% in size
A number is an active result; [ ] = remark or other dose. Unless noted, the call rests on the fitted dose curve; in most records, active means well fitted curve in the direction sought with a large enough effect; inconclusive means small, poorly fitted or top-dose-only effect, or another doubt; inactive means no such curve, though single readings can be large; an effect the other way counts as inactive or inconclusive.

For CCOc1ccc(/C=C/c2nc(C#N)c(NC(C)c3ccccc3)o2)cc1 (centres undefined) the results were HCMV antiviral inconclusive and Sm TGR inh inactive.
For COc1ccc(-c2cc(C(=O)Nc3ccc(OC)c(OC)c3)[nH]n2)c(C)c1 the results were HCMV antiviral inactive.
For COc1ccc(NC(=O)c2cccc(N3C(=O)C4CCC(C)CC4C3=O)c2)c(OC)c1 (centres undefined) the results were Giardia FBPA inh-1 inactive, Pf growth 48h inactive, Pf growth 96h inactive, HCMV antiviral inactive and Sm TGR inh inactive.
Screening O=C1ON=C(c2ccccc2)/C1=C/c1ccc(O)cc1 returned Giardia FBPA inh-1 inactive, Pf growth 48h inactive, Pf growth 96h inactive, HCMV antiviral inactive and Sm TGR inh inconclusive.
Screening NC(=S)NNc1ccc(Cl)c(Cl)c1 returned Giardia FBPA inh-1 13µM, Pf growth 48h inactive, Pf growth 96h inactive, HCMV antiviral inactive, Sm TGR inh 2µM, Giardia growth inactive, Mammal cell tox inactive, Giardia FBPA inh-2 inactive, Rabbit aldolase inactive and GAPDH counter inactive.
O=C(O)CC(Sc1n[nH]c(=S)s1)C(=O)O (centres undefined) was read as Giardia FBPA inh-1 4.5µM, Pf growth 48h inactive, Pf growth 96h inactive, HCMV antiviral inactive, Sm TGR inh inactive, Giardia growth inactive, Mammal cell tox inconclusive, Giardia FBPA inh-2 inconclusive, Rabbit aldolase inconclusive and GAPDH counter inconclusive.
COCc1cc(=O)[nH]c(Nc2nc3ccccc3o2)n1 was read as Giardia FBPA inh-1 10µM, Pf growth 48h inconclusive, Pf growth 96h inactive, HCMV antiviral inactive, Sm TGR inh inactive, Giardia growth inactive, Mammal cell tox inconclusive, Giardia FBPA inh-2 inactive, Rabbit aldolase inactive and GAPDH counter inconclusive.
For CCSc1nnc2n(-c3cccc(C)c3)c(=O)c3c4c(sc3n12)CCCC4 the results were HCMV antiviral inactive and Sm TGR inh inactive.
NC(=S)NNc1ccnc2cc(Cl)ccc12 was read as Giardia FBPA inh-1 16µM, Pf growth 48h 2.9µM, Pf growth 96h inconclusive, HCMV antiviral inactive, Sm TGR inh inactive, Giardia growth inconclusive, Mammal cell tox inactive, Giardia FBPA inh-2 inactive, Rabbit aldolase inactive and GAPDH counter inactive.
COc1cc(Cl)ccc1OCc1cc(C(=O)NC2CCc3ccccc32)no1 (centres undefined) was read as Pf growth 48h inactive, Pf growth 96h inactive, HCMV antiviral inactive and Sm TGR inh inactive.
C=CCn1c(SCC(=O)c2ccc(O)c(O)c2)nnc1-c1ccc(C)cc1 was read as Pf growth 48h inconclusive, Pf growth 96h inactive, HCMV antiviral inactive and Sm TGR inh inconclusive.
CCOC(=O)N1CCN(Cc2ccccn2)CC1 was read as Giardia FBPA inh-1 14µM, Pf growth 48h inactive, Pf growth 96h inactive, HCMV antiviral inactive, Sm TGR inh inactive, Giardia growth inactive, Mammal cell tox inactive, Giardia FBPA inh-2 inactive, Rabbit aldolase inactive and GAPDH counter inactive.
For C/C(CC(=O)Nc1ccccn1)=N\NC(=O)c1ccncc1 the results were Giardia FBPA inh-1 inactive, Pf growth 48h inconclusive, Pf growth 96h inactive and Sm TGR inh inactive.
Nc1c(/C=C2/C=CC(=O)C(O)=C2)c(=O)nc2sc(CC(=O)N3CCCC3)nn12 was read as Giardia FBPA inh-1 7.9µM, Pf growth 48h inactive, Pf growth 96h inactive, HCMV antiviral inactive, Sm TGR inh inactive, Giardia growth inactive, Mammal cell tox inactive, Giardia FBPA inh-2 inactive, Rabbit aldolase inconclusive and GAPDH counter inactive.
`Cc1sc2nc(SC3CCOC3=O)n(Cc3ccccc3)c(=O)c2c1C` (centres undefined) gave Giardia FBPA inh-1 inactive, Pf growth 48h inactive, Pf growth 96h inactive, HCMV antiviral inactive and Sm TGR inh inactive.
`CCN1CCN(CC(=O)Nc2nc3ccccc3s2)CC1` gave Giardia FBPA inh-1 10µM, Pf growth 48h inactive, Pf growth 96h inactive, HCMV antiviral inactive, Sm TGR inh inactive, Giardia growth inactive, Mammal cell tox inactive, Giardia FBPA inh-2 inactive, Rabbit aldolase inactive and GAPDH counter inactive.
Screening O=C1Nc2cc(C(=O)NCCN3CCCCCC3)ccc2S/C1=C/c1ccccc1F returned HCMV antiviral inactive.
For Cc1nc(COC(=O)c2cc(O)c3ccccc3c2O)cs1 the results were Giardia FBPA inh-1 19.9µM, Pf growth 48h inactive, Pf growth 96h inconclusive, HCMV antiviral inactive, Sm TGR inh 17.8µM, Giardia growth inactive[10.4 µM], Mammal cell tox inactive, Giardia FBPA inh-2 inconclusive, Rabbit aldolase inconclusive and GAPDH counter inconclusive.
CN(C)CCNC(=O)c1ccc(-c2cnn(C)c2)c2ccoc12 was read as HCMV antiviral inactive.
For Brc1ccccc1OCCN1CCOCC1 the results were Giardia FBPA inh-1 28µM, Pf growth 48h inactive, Pf growth 96h inconclusive, HCMV antiviral inactive, Sm TGR inh inactive, Giardia growth inactive, Mammal cell tox inactive, Giardia FBPA inh-2 inactive, Rabbit aldolase inactive and GAPDH counter inactive.
For CCOC(=O)Cc1csc(NC(=S)NC(=O)c2cc(OC)c(OC)c(OC)c2)n1 the results were Giardia FBPA inh-1 19.9µM, Pf growth 48h inactive, Pf growth 96h inactive, HCMV antiviral inactive, Sm TGR inh inactive, Giardia growth inactive, Mammal cell tox inactive, Giardia FBPA inh-2 inactive, Rabbit aldolase inactive and GAPDH counter inactive.
`COC(=O)c1cccc(C23CC4(C2)[C@H](CN(Cc2ccc(-c5ccccc5)cc2)[C@@H]4c2ccccc2)C3c2ccc(C(F)(F)F)cc2)c1` (some centres undefined) gave Giardia FBPA inh-1 inactive, Pf growth 48h inconclusive, Pf growth 96h inconclusive, HCMV antiviral inactive and Sm TGR inh inactive.
`O=C(Nc1nnc(C2=COCCO2)o1)c1ccc(S(=O)(=O)N2CCOCC2)cc1` gave Giardia FBPA inh-1 20µM, Pf growth 48h inactive, Pf growth 96h inactive, HCMV antiviral inactive, Sm TGR inh inactive, Giardia growth inconclusive, Mammal cell tox inactive, Giardia FBPA inh-2 inactive, Rabbit aldolase inactive and GAPDH counter inactive.
